MIN6 prolif: inducers of MIN6 beta-cell proliferation, primary screen, ATP luminescence, uHTS. MIN6 cells proliferation, ATPlite luminescence, 48 h; cells starved in 0.2% serum; 100% = growth in 10% serum. proliferation, % at 10 µM. hit rate 0.29% among 330,000;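 active = compounds whose signal lies at least 3.5 SD above the mean of all wells on their plate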;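 also: 0% = DMSO-treated cells in low-serum medium and 100% = 10% serum control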
PfM18AAP inh: PfM18AAP inhibitors, malaria aminopeptidase, primary screen, biochemical, QFRET, recombinant enzyme | M18 aspartyl aminopeptidase (Plasmodium falciparum 3D7) | inhibition, % at 7.35 µM | hit rate 1.2% among 290,000 | H-Glu-NHMec fluorogenic cleavage | AID 1822, 2009;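 active = inhibition above the campaign mean inhibition over all tested compounds plus 3 SD, cut at about 28% in these data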;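 also: 0% = plate median of test compound wells and 100% = 2 mM ZnCl2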
Granule exo inh: LAMP-1 surface exposure blockers, TALL-104 cells – cell-based, flow cytometry, MLPCN library, primary screen | TALL-104 LAMP-1 surface exposure; cells stimulated with thapsigargin and PMA | inhibition, % at 10 µM | hit rate 0.66% among 360,000 | AID 651702, 2012;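 active = inhibition above about 55%, limit read from the data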
ALR inh: inhibitors of human ALR sulfhydryl oxidase, primary screen, biochemical, H2O2 detection, HRP-luminol luminescence, single point; FAD-linked sulfhydryl oxidase ALR (Homo sapiens), P55789; purified ALR, DTT oxidation; inhibition, % (test concentration not listed); hit rate 3.8% among 290,000; AID 485317, 2010;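 active = mean replicate inhibition above about 79%, with every replicate also reaching it, limit read from the data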
Target sequence (P55789 whole entry, looked up): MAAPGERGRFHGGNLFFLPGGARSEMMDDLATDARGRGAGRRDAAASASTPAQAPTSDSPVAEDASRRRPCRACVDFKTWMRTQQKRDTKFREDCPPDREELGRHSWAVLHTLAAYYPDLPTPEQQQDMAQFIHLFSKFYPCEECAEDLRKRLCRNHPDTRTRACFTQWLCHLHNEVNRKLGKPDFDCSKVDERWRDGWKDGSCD
SMARCA2 activ: SMARCA2 (BRM) function activators, primary screen, cell-based, luminescence, high throughput; MG213 cells, MMTV-luciferase reporter, dexamethasone, overnight; activation, % at 9.1 µM; hit rate 1% among 370,000; in the data active = activation above about 7.8%;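 also: 0% = vehicle wells and 100% = reference activator wells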
JMJD2C inh: inhibitors of GASC-1 histone demethylase, primary screen, biochemical, fluorescence, DELFIA europium; hit rate 0.069% among 330,000; GST-JMJD2C(1-420) H3K9me3 demethylation; inhibition, % at 2.35 µM;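 active = more than half of a compound's replicate wells show inhibition beyond 50%, single wells judged on their own value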;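 also: signal counts dimethyl H3K9 product captured on neutravidin plate; 0% = median of DMSO wells and 100% = 0.3 times that DMSO median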
Target sequence (Q9H3R0 1-420 limits assumed): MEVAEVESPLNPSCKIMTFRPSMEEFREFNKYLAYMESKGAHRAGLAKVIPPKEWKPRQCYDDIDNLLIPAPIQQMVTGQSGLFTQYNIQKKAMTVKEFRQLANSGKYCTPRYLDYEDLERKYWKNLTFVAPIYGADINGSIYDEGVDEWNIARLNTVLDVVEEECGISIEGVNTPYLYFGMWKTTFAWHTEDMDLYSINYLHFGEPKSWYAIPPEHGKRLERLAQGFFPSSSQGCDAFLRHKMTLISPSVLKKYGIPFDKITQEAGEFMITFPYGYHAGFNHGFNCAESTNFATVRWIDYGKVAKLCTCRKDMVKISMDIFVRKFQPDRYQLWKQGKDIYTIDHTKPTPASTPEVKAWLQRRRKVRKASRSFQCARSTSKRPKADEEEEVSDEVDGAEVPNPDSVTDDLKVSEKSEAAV
Numbers without * were called inactive; u = inconclusive; x = no result shown. In the library only some 5.4% were active in any assay of this set; here they are far more common.

SMILES | MIN6 prolif | PfM18AAP inh | Granule exo inh | ALR inh | SMARCA2 activ | JMJD2C inh
Cc1ccccc1-c1ccc(=O)n(CC(=O)Nc2ccc(N3CCOCC3)cc2)n1 | -1 | 3 | -4 | 11 | 1 | 57*
O=C(Nc1cccc(O)c1)N1CCOCC1 | -1 | 10 | 3 | 11 | 3 | 0
O=[N+]([O-])c1cccc(-c2n[nH]c(=S)n2Cc2ccccc2)c1 | 0 | 29* | -2 | u | 3 | 4
O=C(CCl)NN=C(c1ccccc1)c1ccccc1 | -5 | 11 | 2 | 94* | -1 | 0
CCCn1c(NCc2cc(OC)ccc2OC)nc2ccccc21 | -1 | -12 | -4 | 89* | 1 | -2
COc1ccc(SC[C@H](Cc2ccccc2)N2CC[C@@H](C(C)(C)C)CCC2=O)cc1 | -7 | x | -7 | 99* | 1 | -1
COC(=O)C1=C(C)N(Cc2cccc(C(F)(F)F)c2)C(=NCc2cc(OC)c(OC)c(OC)c2)NC1c1ccc(Cl)cc1 (configuration not stated) | x | x | x | x | 0 | x
Nc1ccc(CSc2ccccc2)cc1 | x | x | 0 | x | 5 | x
Cc1cc(C(C#N)c2ccccc2)n2ncnc2n1 (configuration not stated) | 2 | -11 | 0 | 62 | 0 | -3
CC1CC(CC(=O)Nc2nc(-c3ccccc3)cs2)C(=O)O1 (configuration not stated) | 3 | -10 | -2 | -4 | 1 | -6
Cc1ccc(NC(=S)N/N=C2\CC3CC=CC23)c(C)c1 (configuration not stated) | -2 | 2 | -3 | 44 | -3 | 7
CCN(CC)c1ccc(NC(=O)c2cccc(F)c2)c(C)c1 | 0 | 14 | 2 | 99* | 5 | 0
Cc1ccc(-n2c(-c3cccnc3)n[nH]c2=S)c(C)c1 | 0 | 3 | 6 | 84* | 4 | -4
Nc1[nH]c(C(=O)c2ccccc2)c(-c2ccc(Cl)cc2)c1C(=O)c1c[nH]c2ccc(Br)cc12 | x | x | x | x | -2 | x
O=C(NCc1ccc2c(c1)OCO2)C1CC(=O)N(c2ccc(O)cc2)C1 (configuration not stated) | -1 | -1 | -1 | 99* | 0 | -3
Nc1nc2c(ncn2[C@@H]2O[C@H](C(=O)NCCc3c[nH]c4ccccc34)[C@@H](O)[C@H]2O)c(=O)[nH]1 | x | x | x | x | -3 | x
Cc1ccccc1NC(=O)CN1CCN(c2nc(-c3ccccc3)cs2)CC1 | x | x | x | x | 3 | x
Cc1c(C(=O)OCC(=O)Nc2c(C)n(C)n(-c3ccccc3)c2=O)oc2ccccc12 | -1 | 0 | 1 | 99* | 1 | -3
Cc1cc(C)n(/N=C/c2ccccc2O)c(=O)c1 | -4 | 0 | -3 | -9 | 3 | 0
COc1cccc(/C=C2/Sc3ccc(C(=O)NC4CC4)cc3NC2=O)c1 | x | x | x | x | -5 | x
COc1ccc(CCNC/C=C/c2ccccc2)cc1 | x | -14 | 1 | x | -1 | -4
CC(C)(C)Cc1nnc(NC(=O)c2ccc3c(c2)OCO3)s1 | 0 | 30* | 3 | -5 | 0 | -4
Cc1ccc(NC(=O)CSc2nncc3ccccc23)cc1 | -2 | 12 | -4 | 99* | -1 | -37
COC(=O)[C@@H](NCc1cccc(CN[C@H](C(=O)OC)c2ccccc2)c1)c1ccccc1 | -3 | -8 | 66* | 1 | 0 | u
Cn1c(C(=O)Nc2ccc3c(c2)OCCO3)cc2c(=O)n(C)c3ccccc3c21 | -3 | -1 | 80* | -13 | -4 | 7
SMILES | MIN6 prolif | PfM18AAP inh | Granule exo inh | ALR inh | SMARCA2 activ | JMJD2C inh
Cc1cccc(NCCC(=O)c2ccc([N+](=O)[O-])cc2)c1C | -6 | -8 | 107* | x | 0 | -15
CC1(CCc2ccccc2)NC(=S)N(c2ccccc2)N1 (configuration not stated) | x | 8 | -5 | 99* | -3 | 2
CCN(CC)c1ccc(NC(=O)COc2ccc(-n3cnnn3)cc2)cc1 | -3 | x | 1 | 99* | 0 | -1
CN1C(=O)C[C@@](C#N)(C(=O)N2CCCC2)[C@H]1c1ccccc1 | x | x | x | x | -1 | x
O=C(/C=C(\c1ccccc1)n1cncn1)c1ccccc1 | -1 | 23 | 17 | 1 | -1 | -29
CCOC(=O)C1CCN(S(=O)(=O)c2cccc(-c3cn4ccccc4n3)c2)CC1 | -3 | -1 | -2 | 99* | 0 | 7
Nc1[nH]c(C(=O)c2ccccc2)c(-c2cccc(C(F)(F)F)c2)c1C(=O)NCCc1c[nH]c2ccccc12 | x | x | x | x | 2 | x
CCCCCCCCN1C(=O)[C@@H](CC(=O)NCC23CC4CC(CC(C4)C2)C3)C[C@@]2(C(=O)OC)C1=C[C@H](C(C)C)O[C@@H]2C1CC1 | x | x | x | x | -1 | x
COc1cc2c(NCCCCCCO[N+](=O)[O-])ncnc2c(OC)c1OC | x | x | x | x | -4 | x
O=C(CSC1=NCCS1)Nc1ccccc1F | 0 | -6 | 16 | 99* | -1 | 8
CCCSc1nnc(-c2ccco2)n1C | x | x | x | x | -2 | x
C[C@@H]1OC(C2CCCCC2)N(C)[C@H]2C[C@H]3c4[nH]c5cccc(-c6ccccc6)c5c4CCN3C(=O)[C@@H]12 (some centres not stated) | x | x | x | x | 2 | x
CCOC(=O)c1[nH]c2ccc(C)cc2c1N=CN(CC)CC | -1 | -9 | 2 | 99* | 3 | 3
C=CCN=C1NC(c2ccc(Cl)cc2)C(C(=O)OC)=C(C)N1Cc1ccccc1C(F)(F)F (configuration not stated) | x | x | x | x | 1 | x
CC(C)(C)C(=O)NC1CCCCN(Cc2cccc(C(F)(F)F)c2)C1=O (configuration not stated) | x | x | x | x | -3 | x
Cc1cc(SCC(=O)Nc2ccc(O)cc2)n2nc(C)c(-c3ccccc3)c2n1 | -2 | 2 | -3 | 99* | -1 | -8
Cc1cc(N2C(=O)C(O)=C(C(=O)c3ccco3)C2c2cccc(O)c2)no1 (configuration not stated) | 2 | 17 | -1 | -4 | 2 | 7
COCCNC(=O)c1c(N)sc2c1CCCC2 | -2 | 14 | x | -9 | x | 50*
COc1ccc(OC)c(NC(=O)COC(=O)CCNc2ccccc2OC)c1 | -3 | x | -2 | 98* | -4 | 2
Cc1ccc(-c2nc3ccc(Cl)cn3c2CC2CCCCC2)cc1 | x | x | 3 | x | 3 | x
COc1ccc(/C=C2\SC(=S)N(CCCC(=O)N3CCN(C)CC3)C2=O)cc1 | -1 | 14 | 63* | -1 | -8 | -18
N#CC1=C(N)Oc2n[nH]c(-c3ccc(F)cc3)c2C1c1cccnc1 (configuration not stated) | 1 | 7 | 0 | x | -1 | 87
O=C1/C(=C/c2ccc(O)cc2)SC(=S)N1CC1CCCO1 (configuration not stated) | -3 | 7 | -8 | 99* | -3 | 7
